Compound activity as filed in PubChem BioAssay.
Most compounds without a hit are left out; they make up all but 19% or so of the library.
IL1B secr inh: qHTS for Inhibitors of Inflammasome Signaling: IL-1-beta AlphaLISA Primary Screen; THP-1 LPS/ATP IL-1B secretion, AlphaLISA, 16 h; stronger effect = lower value; 4.7% of 360,000 active; activity change, % at 57.5 µM; in the data active = activity change below about -50%; inconclusive = mostly about -30% to -49%
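Secreted IL-1B measured by AlphaLISA bead assay after 16 h compound exposure of THP-1 cells; compounds (final up to 57.5 uM) added 1 h before LPS (250 ng/mL) and ATP (1.25 mM) stimulation; lower signal means less secretion.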
uPA surface inh: qHTS for Inhibitors of Cell Surface uPA Generation. cell surface uPA generation assay, qHTS. Potency, µM (top dose mostly 38.3 µM), without a hit: at the highest dose activity change, negative = inhibition, hits mostly inhibitors. 0.31% of 330,000 active. AID 540303, 2011; active = well fitted inhibition curve with a large enough effect; inconclusive = small, poorly fitted or top-dose-only effect; inactive = no such curve, though single readings can be large or run the other way; tested in mouse RAW 264.7 cells; also: potency is read from the fitted curve at half-maximal effect; nearly all actives have a fitted effect of over 55% in size
DT40 TDP1 no CPT: qHTS for Inhibitors of human tyrosyl-DNA phosphodiesterase 1 (TDP1): qHTS in cells in absence of CPT; Potency, µM (highest dose often 46.2 µM), inactives show at the highest dose activity change, negative = growth inhibition, hits mostly inhibitors; DT40 Tdp1-/- hTDP1 cells, no CPT, ATP luminescence, 48 h; 15% of 420,000 active; also: potency is read from the fitted curve at half-maximal effect; nearly all actives have a fitted effect of over 55% in size
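Growth kinetics read by CellTiter-Glo luminescence after ≥48 hr at 37 °C. Cells: DT40 Tdp1-/- stably carrying human TDP1, 400 per well, compound exposure in the absence of CPT (DMSO vehicle).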
HT1080 IDH1KD tx: qHTS for induction of synthetic lethality in tumor cells producing 2HG: qHTS for the HT-1080-IDH1KD cell line; Potency, µM (titrated, usually from 46.1 µM), without a hit: at the highest dose activity, negative = toxicity, actives largely listed as cytotoxic; HT-1080 IDH1 knockdown viability, ATP luminescence, 48 h; 2% of 360,000 active;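 also: potency is read from the fitted curve at half-maximal effect; 0% = DMSO wells and -100% = cell-free medium wells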
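CellTiter-Glo luminescence after 48 h compound exposure at 37 degrees C of IDH1-knockdown HT-1080 cells in 5% FBS RPMI. %Activity scaled between DMSO wells and cell-free media wells, with curves fitted and assigned curve classes.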
TDP1 cell CPT: qHTS for Inhibitors of human tyrosyl-DNA phosphodiesterase 1 (TDP1): qHTS in cells in presence of CPT. chicken DT40 Tdp1-/-;hTDP1 cells + 20 nM CPT, ATP luminescence, 48 h. Potency, µM (top dose mostly 46.2 µM), without a hit: top-dose activity change, negative = growth inhibition, usual class: inhibitors. 12% of 420,000 active; also: potency is read from the fitted curve at half-maximal effect; nearly all actives have a fitted effect of over 55% in size
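Cell growth measured by CellTiter-Glo luminescence after a minimum 48 h, 37 C compound exposure with 20 nM CPT in Tdp1-knockout DT40 cells stably expressing hTDP1, seeded 400/well; qHTS titration format.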
HT1080NT lethal: qHTS for induction of synthetic lethality in tumor cells producing 2HG: qHTS for the HT-1080-NT fibrosarcoma cell line | HT-1080-NT fibrosarcoma viability, CellTiter-Glo ATP luminescence, 48 h | Potency, µM (titrated, usually from 46.1 µM), for the others: at the highest dose activity, negative = less viability, actives largely listed as cytotoxic | 1.6% of 360,000 active | AID 686970, 2013;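 also: NT is the 2HG producing partner of a matched IDH1 knockdown line; potency is read from the fitted curve at half-maximal effect; 0% = DMSO-treated cells and -100% = media-only wells without cells; nearly all actives have a fitted effect of over 55% in size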
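Toxicity toward the 2HG-producing NT line was scored as %Activity, normalised to DMSO and no-cell wells, from CellTiter-Glo luminescence after 48 hours' treatment.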
* hit, by the source's call; ? = inconclusive; / = not tested or not shown; [ ] = another dose, or the depositor's remark. Unless noted, calls follow the shape of the dose curve; as a rule, active = well fitted curve in the direction sought with a large enough effect; inconclusive = small, poorly fitted or top-dose-only effect, or another doubt; inactive = no such curve, though single readings can be large; an effect the other way counts as inactive or inconclusive. Unless noted, % is scaled to controls: 0 for no effect and ±100 for the full control effect.

SMILES	IL1B secr inh	uPA surface inh	DT40 TDP1 no CPT	HT1080 IDH1KD tx	TDP1 cell CPT	HT1080NT lethal
COc1ccc(CN2CCCC(c3nc(C)ncc3-c3ccc(F)cc3)C2)c(OC)c1OC (configuration not stated)	/	/	?	/	11.6µM*	/
COc1ccc(OC)c(-n2cnc3cc(C(=O)NC4CCCC4)ccc32)c1	/	/	?	/	-8.0%	/
CC1=C(C(=O)N2CCOCC2)CC(CC(=O)NC(c2ccccc2)c2ccccc2)C(=O)N1Cc1ccc(F)cc1 (configuration not stated)	12.3	/	?	10.8%	0.4%	2.3%
COc1ccc(-c2c[n+](CC(=O)N3c4ccccc4Sc4ccccc43)c3n2CCC3)cc1	-61.5*	2.0%	2.06µM*	?	2.31µM*	?
CC(OC(=O)c1cc2sccc2n1C)C(=O)NCc1ccc(F)cc1 (configuration not stated)	-0.1	1.5%	-27.5%	?	-23.5%	-18.7%
O=C(CSc1ncnc2c1cnn2-c1ccccc1)NC1CCS(=O)(=O)C1 (configuration not stated)	-11.4	3.7%	8.2µM*	9.4%	-27.8%	11.4%
CCSc1nnc2c(n1)OC(c1ccc(OC)c(OC)c1)N(C(C)=O)c1ccccc1-2 (configuration not stated)	/	/	7.8%	/	-4.2%	/
CCc1ccc(S(=O)(=O)/N=C2\C=C(NS(=O)(=O)c3ccccc3)C(=O)c3ccccc32)cc1	59.0	-8.9%	-27.3%	-23.2%	?	-21.4%
CN1CCC2CC1c1cc(-c3ccc(C(F)(F)F)cc3)ccc12 (configuration not stated)	?	-15.6%	?	4.5%	?	2.6%
CCOC(=O)c1[nH]c(C)c(C(=O)NCc2ccccn2)c1C	30.6	/	-7.2%	-0.6%	-8.0%	5.2%[9.24 µM]
COc1cc(/C=C(/C#N)c2ccccc2F)ccc1OCc1ccccc1	-20.2	-1.3%	18.4µM*	0.5%	16.4µM*	8.6%
CCNc1ncc2nc(-c3cccs3)c(=O)n(Cc3cccc(OC)c3)c2n1	/	/	-3.4%	/	-14.8%	/
CCN(C(=O)COC(=O)c1cc(S(=O)(=O)N(C)C)ccc1Cl)C1CCS(=O)(=O)C1 (configuration not stated)	5.1	-8.6%	0.9%	2.0%	-0.1%	-1.4%
Cc1noc(C)c1COC(=O)c1ccccc1Sc1ccccc1C#N	-20.3	-3.5%	?	-27.5%	25.9µM*	-6.1%
O=C(CCCn1c(=O)[nH]c2cc(Cl)ccc2c1=O)NCCCN1CCN(c2ccc(F)cc2)CC1	?	0.4%	20.6µM*	-0.7%	16.4µM*	0.2%
COc1ccc(C(=O)CSc2nnc(-c3cccnc3)n2Cc2ccco2)cc1	?	-0.9%	?	14.5%	-21.0%	16.3%
C=C(C)Cc1c(C)c(C#N)c2[nH]c3ccccc3n2c1=O	21.1	-2.8%	?	16.4µM*	3.3%	-12.8%
C=C1CCC(OC(C)=O)C2(C)CCC3C(C)C(=O)OC3C12O (configuration not stated)	-8.1	-1.7%	0.1%	3.0%	0.3%	-2.4%
C=C1C(=O)OC2CC1C(O)CC(C)=CCCC(C)=CC(O)CC2C (configuration not stated)	-103.0*	-16.2%	3.26µM*	7.31µM*	2.91µM*	14.6µM*
CC1CN(C(=O)c2ccc(-c3cccc(C(F)(F)F)c3)o2)CC(C)O1 (configuration not stated)	-56.2*	3.9%	13µM*	-10.4%	?	8.6%
Cc1ccc(NS(=O)(=O)c2ccc3c(c2)NC(=O)C(C)C(=O)N3)cc1C (configuration not stated)	13.5	-5.9%	18.4µM*	-20.1%	?	-29.5%
COC(=O)c1c(NC(=O)c2ccco2)sc(C(=O)Nc2ccc(F)cc2)c1C	34.4	1.0%	23.1µM*	0.0%	?	4.8%
CN1CCN(c2nc(-c3cccnc3)nc3scc(-c4ccccc4)c23)CC1	-51.9*	-8.4%	23.1µM*	-8.5%	?	?
COCCNC(=O)C1(C)CCCN(C(=O)c2cccnc2SC)C1 (configuration not stated)	17.4	/	0.1%	15.3%	-11.1%	12.8%
O=C(c1cc(-n2cnnc2)ccc1Cl)N1CCN(c2nc(-c3ccccc3)cs2)CC1	-89.5*	-12.4%	23.1µM*	?	16.4µM*	?
SMILES	IL1B secr inh	uPA surface inh	DT40 TDP1 no CPT	HT1080 IDH1KD tx	TDP1 cell CPT	HT1080NT lethal
COc1ccc(-n2ncc(C(=O)N3CCN(c4ccccn4)CC3)c2C2CCN(C(=O)OC(C)(C)C)CC2)cc1	/	/	20.6µM*	/	?	/
O=C(Nc1ccc(NC(=O)c2ccc(Cl)cc2Cl)cc1)c1cccs1	63.7	4.6%	-27.7%	?	-3.0%	?
CC(C)N(Cc1nc(-c2ccc(Cl)cc2)no1)C(=O)C(c1ccccc1)c1ccccc1	-11.4	8.4%	?	-23.6%	?	-18.0%
CC(=O)c1cccc(NC(=O)Cn2c(-c3cncs3)nc3ccccc32)c1	/	/	?	/	-1.7%	/
COc1cc(NC(=O)c2ccc(-c3ccc(F)c(F)c3)c3ccoc23)cc(OC)c1OC	-1.1	/	4.11µM*	-6.8%	4.11µM*	-11.3%
O=C(COc1ccc(Cl)cc1)Nc1ccc(-c2nc3ccccc3s2)c(O)c1	/	/	18.4µM*	/	?	/
COc1ccc(C2/C=C\CN(C(=O)c3ccccc3)CC(=O)N2Cc2ccc(F)cc2)cc1 (configuration not stated)	3.1	3.9%	?	0.9%	-26.9%	16.0%
COCCNc1c2c(nc3ccccc13)CCC2	-13.5	0.2%	?	-0.6%	-20.4%	9.3%
COc1ccc(C2C=C(c3ccc(Br)cc3)Nc3nnnn32)c(OC)c1 (configuration not stated)	/	/	23.1µM*	/	-98.1%	/
c1cncc(Nc2nc(-c3ccncc3)cs2)c1	?	/	?	?	?	-3.3%
Cc1cc(F)ccc1S(=O)(=O)Nc1ccc(C(=O)N2CCCCC2)cc1	23.0	-4.1%	?	-22.9%	?	-24.9%
CC(=O)N[C@@H](CCC(=O)O)C(=O)O	/	/	-4.0%	/	10.7%	/
O=C(NCCN1CCc2ccccc2C1)Nc1ccc([N+](=O)[O-])cc1	1.3	6.4%	23.1µM*	-4.0%	?	-2.8%
